Results filed as inconclusive are left out. Activity calls are given as the source filed them. Unless noted, calls follow the shape of the full dose curve.
Tests used:
[1] = biological target: Estrogen receptor (Homo sapiens) (UniProt P03372); experiment: qHTS assay for small molecule antagonists of estrogen receptor alpha signaling (AID 588513; active = well fitted curve in the direction sought with a large enough effect in the signal ratio, with a control signal flat, not every such curve was filed as active; the % refers to the signal ratio; also: % is scaled to controls: 0 for no effect and ±100 for the full control effect)
Summary of the method: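 ER-alpha-UAS-bla GripTite HEK 293 cells in 2% charcoal/dextran-treated FBS medium; compounds titrated (1:2, duplicate), then stimulated with 0.5 nM 17-beta-estradiol for 18 h at 37C. CCF4 beta-lactamase fluorescence; Hill-fit IC50 and efficacy.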

[2] = biological target: Estrogen receptor (Homo sapiens) (UniProt P03372); experiment: qHTS assay for small molecule agonists of estrogen receptor alpha signaling (AID 588514);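 also: 0% = vehicle only and 100% = reference agonist; nearly all actives have a fitted effect of over 70% in size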
Summary of the method: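 EC50 and efficacy came from Hill fits of beta-lactamase reporter signal (CCF4 dye, 2 h at room temperature) scaled between DMSO and 20 nM 17-beta-estradiol. Agonist mode: HEK293 ER-alpha-UAS-bla cells in charcoal/dextran-stripped serum medium, 18 h compound exposure at 37 C.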

[3] = qHTS assay for small molecule antagonists of peroxisome proliferator-activated receptor delta signaling (AID 588535); details: HEK293T PPARd-UAS-bla, beta-lactamase FRET ratio, 18 h; 460 nm channel;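 also: cells co-treated with a PPAR-delta agonist as stimulator during compound exposure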
Summary of the method: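 Fluorescence from CCF4-loaded GeneBLAzer PPAR-delta-UAS-bla HEK293T cells (2 hrs RT loading) quantified reporter inhibition after an 18 hr, 37 C compound exposure across a titration.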

[4] = biological target: Vitamin D3 receptor (Homo sapiens) (UniProt P11473); experiment: qHTS assay for small molecule antagonists of vitamin D receptor signaling (AID 588541);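 also: receptor activated by calcitriol during compound treatment; series mostly up to about 77 µM; % is scaled to controls: 0 for no effect and ±100 for the full control effect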
Summary of the method: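 VDR-UAS-bla HEK293T cells in 2% charcoal-stripped FBS were stimulated with 1-alpha,25-dihydroxyvitamin D3 (3 nM final) plus compound for 16 h at 37 C. The beta-lactamase CCF4 readout was normalized to 50 nM agonist and DMSO, and Hill fits gave IC50.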

[5] = biological target: Vitamin D3 receptor (Homo sapiens) (UniProt P11473); experiment: qHTS assay for small molecule agonists of vitamin D receptor signaling (AID 588543);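 also: 0% = DMSO basal and 100% = reference agonist control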
Summary of the method: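 VDR-UAS-bla HEK293T cells, 2000/well, 2% charcoal-stripped FBS; compound titration 16 h at 37 C; CCF4 beta-lactamase ratio read. Normalized to 50 nM 1-alpha,25-dihydroxyvitamin D3 (100%) and DMSO; Hill fit gives EC50, efficacy.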

[6] = qHTS assay for small molecule agonists of retinoid X receptor alpha signaling (AID 588544); details: HEK293T RXRa-UAS-bla, beta-lactamase reporter, 18 h; 530 nm emission;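 as to activation: 0% = DMSO basal wells and 100% = reference agonist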
[7] = biological target: Retinoic acid receptor RXR-alpha (Homo sapiens) (UniProt P19793); experiment: as above
[8] = biological target: Thyroid hormone receptor beta (Homo sapiens) (UniProt P10828); experiment: qHTS assay for small molecule agonists of thyroid hormone receptor beta signaling (AID 588545);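 also: 0% = DMSO only and 100% = 10 nM T3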
Summary of the method: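 Efficacy and EC50 values derive from Hill fits of qHTS titration data, normalized to 10 nM T3 and DMSO-only wells. HEK 293 reporter cells were stimulated for 18 hrs at 37 C, with beta-lactamase activity measured by CCF4 fluorescence.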

[9] = qHTS assay for small molecule antagonists of retinoid X receptor alpha signaling (AID 588546; active = well fitted inhibition curve with a large enough effect in the signal ratio, with a control signal flat, not every such curve was filed as active; the % refers to the signal ratio;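 also: cells stimulated with 9-cis-retinoic acid as agonist; % is scaled to controls: 0 for no effect and ±100 for the full control effect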); details: HEK293T RXRa-UAS-bla, beta-lactamase ratio, antagonist mode; measured here: W530 green channel, cytotoxicity proxy
Summary of the method: (§1)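 Beta-lactamase reporter inhibition, read as CCF4 fluorescence ratio (ex 405, em 460/530 nm) after 2 h at RT. HEK293T UAS-bla cells, 2500/well, were stimulated with 9-cis-RA at 500 or 100 nM final alongside test compound for 18 h at 37 C.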

[10] = biological target: Retinoic acid receptor RXR-alpha (Homo sapiens) (UniProt P19793); experiment: as above; details: HEK293T RXRa-UAS-bla, beta-lactamase ratio, antagonist mode
Summary of the method: as §1

[11] = qHTS assay for small molecule activators of the nuclear factor-kappa B (NF-kB) signaling pathway (AID 651749; active = well fitted activation curve with a large enough effect in the signal ratio; the % refers to the signal ratio; also: series mostly up to about 77 µM; % of control where 0% means no effect); details: NF-kB-bla ME-180 cells, beta-lactamase FRET ratio, 16 h; activation: stronger effect = higher value
Summary of the method: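 In this qHTS format, compounds acting as activators increase NF-kB-driven beta-lactamase in ME-180 cells, measured as disrupted FRET after 16 hr exposure at 37C and 5% CO2.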

[12] = biological target: Peroxisome proliferator-activated receptor alpha (Homo sapiens) (UniProt Q07869); experiment: qHTS assay for small molecule agonists of the peroxisome proliferator-activated receptor alpha (PPARalpha) signaling pathway (AID 651778; active = well fitted curve in the direction sought with a large enough effect; an effect the other way counts as inactive or inconclusive; also: % of control where 0% means no effect); details: PathHunter PPARalpha complementation, chemiluminescence, 6 h; max response: stronger effect = higher value
Summary of the method: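 Enzyme-fragment complementation assay in which ligand-bound PPARalpha translocates and forms an active enzyme that generates chemiluminescence. Cells were plated overnight, exposed to compound for 6 hr at 37 C, and then given detection reagent for 60 min at room temperature.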

[13] = qHTS assay for small molecule agonists of the antioxidant response element (ARE) signaling pathway measured by Nrf2-dependant transcriptional activity - cell viability counter screen (AID 720653; active = well fitted curve in the direction sought with a large enough effect in the repeat runs; an effect the other way counts as inactive or inconclusive; also: % is scaled to controls: 0 for no effect and ±100 for the full control effect); details: ARE-bla HepG2 viability, CellTiter-Glo ATP luminescence, 16 h; max response: stronger effect = lower value
Summary of the method: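 ARE-bla HepG2 cells treated with compounds for 16 h at 37C; this counter screen measures viability as intracellular ATP by CellTiter-Glo luminescence after 30 min at room temperature.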

[14] = qHTS assay for cell viability of the p53RE-bla HCT-116 cell line (AID 743292; active = well fitted curve in the direction sought with a large enough effect; an effect the other way counts as inactive or inconclusive; also: % is scaled to controls: 0 for no effect and ±100 for the full control effect; nearly all actives have a fitted effect of over 55% in size)
Summary of the method: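 HCT-116 p53RE-bla cells seeded 4,000/well; 5 h at 37 C; compound (DMSO) added; 16 h at 37 C; CellTiter-Glo added, 30 min RT; luminescence read.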

[15] = biological target: Nuclear receptor subfamily 1 group I member 2 (Rattus norvegicus) (UniProt Q9R1A7); experiment: qHTS assay for small molecule activators of the rat pregnane X receptor (rPXR) signaling pathway (AID 651751; call rule not given here; also: 0% is about no effect); details: rPXR reporter cells, luciferase (One-Glo), 24 h
[16] = qHTS assay for small molecule activators of the human pregnane X receptor (PXR) signaling pathway (AID 720659; call rule not given here; also: 0% is about no effect)
[17] = biological target: Thyroid hormone receptor beta (Homo sapiens) (UniProt P10828); experiment: qHTS assay for small molecule antagonists of thyroid hormone receptor beta signaling (AID 588547; active = well fitted inhibition curve with a large enough effect in the signal ratio, with a control signal flat, not every such curve was filed as active; the % refers to the signal ratio); details: TR-UAS-bla HEK293, beta-lactamase ratio, antagonist mode, 18 h
Summary of the method: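 TR-UAS-bla GripTite HEK293 cells in 2% charcoal/dextran FBS medium; compounds 0.59 nM to 92 uM with T3 at 0.4nM final, 18 h at 37 C. Beta-lactamase read by CCF4 fluorescence (460/530 nm); Hill fits gave IC50 and efficacy.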

[18] = qHTS assay for environmental chemicals that activate the Aryl hydrocarbon Receptor (AhR) signaling pathway (AID 651777; active = well fitted curve in the direction sought with a large enough effect; an effect the other way counts as inactive or inconclusive; also: % of control where 0% means no effect; nearly all actives have a fitted effect of over 15% in size); details: 1A2-DRE human hepatoma cells, luciferase, 24 h; activation: stronger effect = higher value
Summary of the method: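 1A2-DRE human hepatoma reporter line; 1,200 cells/well; cmpd or DMSO 24 h, 37 C/5% CO2; One-Glo 30 min RT; luciferase lum.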

[19] = qHTS assay for small molecule agonists of the antioxidant response element (ARE) signaling pathway measured by Nrf2-dependant transcriptional activity (AID 720636; active = well fitted curve in the direction sought with a large enough effect in the repeat runs; an effect the other way counts as inactive or inconclusive;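 also: HepG2 cells with an ARE-driven luciferase reporter; % of control where 0% means no effect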)
Summary of the method: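 Cells: ARE-luc HepG2 with Nrf2-responsive luciferase. Medium contained 1% dialyzed FBS. Compound exposure lasted 16 hr at 37 C and 5% CO2, followed by ONE-Glo luciferase detection.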

[20] = qHTS assay for cell viability of HEK293 cells (AID 743288; active = well fitted curve in the direction sought with a large enough effect; an effect the other way counts as inactive or inconclusive; also: % is scaled to controls: 0 for no effect and ±100 for the full control effect; nearly all actives have a fitted effect of over 50% in size); details: ATP luminescence (CellTiter-Glo), 18 h; max response: stronger effect = lower value
Summary of the method: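 Steps: plate 2,000 parental HEK293 cells per well; incubate ≥5 h, 37 C; add compounds in DMSO; incubate 18 h, 37 C; add CellTiter-Glo; wait 30 min at room temperature; read luminescence.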

Vitamin D3 receptor (Homo sapiens), sequence (P11473 whole entry, looked up): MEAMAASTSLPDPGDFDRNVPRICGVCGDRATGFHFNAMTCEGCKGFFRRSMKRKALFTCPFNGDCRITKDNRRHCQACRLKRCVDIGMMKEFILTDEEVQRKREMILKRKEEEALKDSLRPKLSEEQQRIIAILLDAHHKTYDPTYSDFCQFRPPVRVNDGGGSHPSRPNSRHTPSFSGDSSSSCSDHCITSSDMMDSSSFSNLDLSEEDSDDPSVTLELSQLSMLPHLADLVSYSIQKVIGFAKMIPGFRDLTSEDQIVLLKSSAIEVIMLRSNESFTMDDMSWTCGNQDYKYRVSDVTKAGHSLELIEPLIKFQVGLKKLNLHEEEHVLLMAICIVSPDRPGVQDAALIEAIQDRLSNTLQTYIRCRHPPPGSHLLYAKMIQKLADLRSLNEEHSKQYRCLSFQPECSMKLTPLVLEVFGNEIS
Thyroid hormone receptor beta (Homo sapiens), sequence (P10828 whole entry, looked up): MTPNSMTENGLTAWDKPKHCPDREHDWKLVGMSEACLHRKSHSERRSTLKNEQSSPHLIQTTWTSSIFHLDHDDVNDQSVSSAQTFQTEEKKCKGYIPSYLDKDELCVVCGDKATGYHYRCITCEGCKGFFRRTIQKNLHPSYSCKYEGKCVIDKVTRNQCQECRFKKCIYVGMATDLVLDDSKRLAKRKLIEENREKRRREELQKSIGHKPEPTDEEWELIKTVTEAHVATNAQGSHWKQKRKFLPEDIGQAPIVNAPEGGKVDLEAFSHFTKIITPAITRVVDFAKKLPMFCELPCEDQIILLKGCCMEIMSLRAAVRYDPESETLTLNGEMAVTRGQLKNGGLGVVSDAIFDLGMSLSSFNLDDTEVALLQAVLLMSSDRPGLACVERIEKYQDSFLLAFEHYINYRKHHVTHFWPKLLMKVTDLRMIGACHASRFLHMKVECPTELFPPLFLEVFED
Retinoic acid receptor RXR-alpha (Homo sapiens), sequence (P19793 whole entry, looked up): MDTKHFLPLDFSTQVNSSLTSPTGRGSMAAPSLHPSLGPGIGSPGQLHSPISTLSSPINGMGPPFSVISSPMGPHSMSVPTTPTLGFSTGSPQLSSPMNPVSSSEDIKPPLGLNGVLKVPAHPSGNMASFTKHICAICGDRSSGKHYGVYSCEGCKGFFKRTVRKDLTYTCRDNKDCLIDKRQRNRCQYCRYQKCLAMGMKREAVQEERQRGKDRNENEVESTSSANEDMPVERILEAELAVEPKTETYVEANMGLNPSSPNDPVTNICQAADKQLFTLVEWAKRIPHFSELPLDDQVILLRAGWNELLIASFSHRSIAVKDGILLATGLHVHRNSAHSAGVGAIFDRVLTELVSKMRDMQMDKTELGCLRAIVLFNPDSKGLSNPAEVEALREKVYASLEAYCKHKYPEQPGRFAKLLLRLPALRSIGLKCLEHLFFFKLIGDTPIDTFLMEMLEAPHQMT
Estrogen receptor (Homo sapiens), sequence (P03372 whole entry, looked up): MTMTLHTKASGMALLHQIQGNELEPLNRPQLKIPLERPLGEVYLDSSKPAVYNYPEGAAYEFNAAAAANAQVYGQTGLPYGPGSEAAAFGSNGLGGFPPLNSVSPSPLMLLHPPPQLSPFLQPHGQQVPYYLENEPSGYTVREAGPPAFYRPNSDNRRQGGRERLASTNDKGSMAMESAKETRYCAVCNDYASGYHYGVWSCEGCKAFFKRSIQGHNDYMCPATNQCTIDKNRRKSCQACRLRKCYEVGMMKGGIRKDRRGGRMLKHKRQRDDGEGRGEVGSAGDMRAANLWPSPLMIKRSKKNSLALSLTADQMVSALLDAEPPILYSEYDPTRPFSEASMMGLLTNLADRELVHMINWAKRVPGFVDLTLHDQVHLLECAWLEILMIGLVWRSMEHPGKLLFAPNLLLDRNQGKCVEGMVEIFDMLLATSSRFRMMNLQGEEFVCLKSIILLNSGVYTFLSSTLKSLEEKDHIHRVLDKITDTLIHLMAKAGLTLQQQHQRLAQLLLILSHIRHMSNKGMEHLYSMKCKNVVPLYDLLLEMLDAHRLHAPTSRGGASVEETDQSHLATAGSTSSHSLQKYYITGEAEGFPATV
Nuclear receptor subfamily 1 group I member 2 (Rattus norvegicus), sequence (Q9R1A7 whole entry, looked up): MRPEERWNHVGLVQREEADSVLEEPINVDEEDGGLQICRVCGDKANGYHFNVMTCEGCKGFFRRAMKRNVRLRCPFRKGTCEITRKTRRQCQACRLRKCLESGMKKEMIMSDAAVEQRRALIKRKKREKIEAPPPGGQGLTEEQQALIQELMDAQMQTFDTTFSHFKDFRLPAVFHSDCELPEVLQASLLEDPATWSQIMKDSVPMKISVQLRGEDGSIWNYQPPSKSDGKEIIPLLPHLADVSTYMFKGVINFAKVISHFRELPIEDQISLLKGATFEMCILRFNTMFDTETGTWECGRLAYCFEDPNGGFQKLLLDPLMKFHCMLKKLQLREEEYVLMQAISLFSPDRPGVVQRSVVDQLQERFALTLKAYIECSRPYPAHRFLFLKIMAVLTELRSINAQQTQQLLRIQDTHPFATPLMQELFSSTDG
Peroxisome proliferator-activated receptor alpha (Homo sapiens), sequence (Q07869 whole entry, looked up, the tested form may be a part): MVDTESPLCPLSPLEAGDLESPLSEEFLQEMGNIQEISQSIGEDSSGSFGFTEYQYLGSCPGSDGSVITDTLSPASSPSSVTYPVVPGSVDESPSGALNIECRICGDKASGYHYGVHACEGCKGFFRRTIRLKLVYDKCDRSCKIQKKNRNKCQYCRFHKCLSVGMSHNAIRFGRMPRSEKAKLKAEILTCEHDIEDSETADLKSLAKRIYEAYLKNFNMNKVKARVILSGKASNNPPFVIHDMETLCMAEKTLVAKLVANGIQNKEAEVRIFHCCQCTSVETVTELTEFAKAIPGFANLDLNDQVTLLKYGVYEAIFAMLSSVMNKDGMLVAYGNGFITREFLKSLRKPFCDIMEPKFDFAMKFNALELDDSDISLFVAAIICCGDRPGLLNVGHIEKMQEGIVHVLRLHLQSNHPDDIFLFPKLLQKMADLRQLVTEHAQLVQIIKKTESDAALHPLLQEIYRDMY

Compound	Potency [1]	Potency [2]	max response [3] [%]	Potency [4]	outcome [5]	max response [6] [%]	Potency [7]	Potency [8]	max response [9] [%]	max response [10]	activation [11]	max response [12]	max response [13]	Potency [14]	max response [15]	outcome [16]	activity change % (negative = inhibition) [17]	activation [18]	Potency [19]	max response [20]
CCCCCC1CCC(=O)O1 (stereo unspecified)	inactive	inactive	31.3	inactive	inactive	-5.36	inactive	inactive	-5.89	2.03% (inactive)	-1.34% (inactive)	-1.42% (inactive)	1.26% (inactive)	inactive	2.69% (inactive)	inactive	–	–	–	–
CC1(C)C(=O)N(Cl)C(=O)N1Cl	inactive	inactive	–	inactive	inactive	-24.2	inactive	–	1.31	-12.2% (inactive)	–	-0.353% (inactive)	-14.6% (inactive)	inactive	-0.522% (inactive)	inactive	-0.904% (inactive)	0.743% (inactive)	inactive	–
CCC(=O)OCCc1ccccc1	inactive	inactive	20.5	inactive	–	-7.14	inactive	inactive	-6.4	3.85% (inactive)	1.34% (inactive)	-0.0633% (inactive)	0.747% (inactive)	inactive	-2.51% (inactive)	inactive	-6.7% (inactive)	2.12% (inactive)	inactive	-5.25% (inactive)
O=[N+]([O-])c1ccc2c(c1)Cc1ccccc1-2	inactive	inactive	11.1	–	–	-11.5	inactive	inactive	-2.02	-11.9% (inactive)	-1.58% (inactive)	-0.719% (inactive)	-13.8% (inactive)	inactive	5.85% (inactive)	inactive	-0.921% (inactive)	0.842% (inactive)	–	-16.4% (inactive)
C[Si]1(C)O[Si](C)(C)O[Si](C)(C)O[Si](C)(C)O[Si](C)(C)O1	inactive	inactive	5.15	–	inactive	-18.1	inactive	inactive	-10.4	2.84% (inactive)	-6.08% (inactive)	-3.04% (inactive)	-13.9% (inactive)	inactive	-3.44% (inactive)	inactive	–	0.106% (inactive)	inactive	-11.9% (inactive)
